# Compound activity (PubChem)
# Only some compounds are listed: those with a hit (about 7.6% of all), similar ones and a draw of the others.
# HEK293 cAMP cs: parental HEK293 cAMP activation (counter-screen) | AID 938 | parental HEK293 CNG cAMP sensor, membrane potential fluorescence | Potency, µM (titrated, usually from 57.1 µM), without a hit: top-dose activation, actives largely listed as activators | 73,000 compounds, 2.5% hits; further: % of control where 0% means no effect; nearly all actives have a fitted effect of over 55% in size
#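 Parental HEK 293 cells stably expressing a modified CNG channel (no TSHR) report cAMP rise as membrane depolarization. Membrane potential dye with 100 uM RO 20-1724 was loaded for 60 min at room temperature, then compound added for 30 min; fluorescence read at 590 nm.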
# ERK AVP inh: blocks ERK signaling stimulated by vasopressin | HEK293-V1b, vasopressin-stimulated pERK AlphaScreen | Potency, µM (top dose mostly 57.5 µM), without a hit: at the top dose activity, negative = inhibition, most hits filed as inhibitors | 72,000 compounds, 0.99% hits; further: on the % scale 0 is the no-effect control and ±100 the full control effect; nearly all actives have a fitted effect of over 55% in size
#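 HEK293 cells stably expressing V1b receptor, seeded overnight in 1% FBS, were treated with compounds for 30 min at 37C, then stimulated 5 min with 25 nM vasopressin; phospho-ERK read by AlphaScreen SureFire after lysis.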
# TSHR agonist: TSH receptor (human) agonism. AID 926. 73,000 compounds, 0.48% hits. P16473. HEK293-CNG-TSHR cells (CNG channel as cAMP sensor), membrane potential dye, cAMP. Potency, µM (highest dose often 57.1 µM), for inactives: at the top dose activation, actives largely listed as activators; active means well fitted activation curve with a large enough effect in the main read-out, with a control signal flat, not every such curve was filed as active; inconclusive means small, poorly fitted or top-dose-only effect, or a change in a side signal; inactive means no such curve, though single readings can be large or run the other way; % of control where 0% means no effect;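 further: the control signal comes from parental cells without the receptor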
# Target sequence (P16473 whole entry, looked up): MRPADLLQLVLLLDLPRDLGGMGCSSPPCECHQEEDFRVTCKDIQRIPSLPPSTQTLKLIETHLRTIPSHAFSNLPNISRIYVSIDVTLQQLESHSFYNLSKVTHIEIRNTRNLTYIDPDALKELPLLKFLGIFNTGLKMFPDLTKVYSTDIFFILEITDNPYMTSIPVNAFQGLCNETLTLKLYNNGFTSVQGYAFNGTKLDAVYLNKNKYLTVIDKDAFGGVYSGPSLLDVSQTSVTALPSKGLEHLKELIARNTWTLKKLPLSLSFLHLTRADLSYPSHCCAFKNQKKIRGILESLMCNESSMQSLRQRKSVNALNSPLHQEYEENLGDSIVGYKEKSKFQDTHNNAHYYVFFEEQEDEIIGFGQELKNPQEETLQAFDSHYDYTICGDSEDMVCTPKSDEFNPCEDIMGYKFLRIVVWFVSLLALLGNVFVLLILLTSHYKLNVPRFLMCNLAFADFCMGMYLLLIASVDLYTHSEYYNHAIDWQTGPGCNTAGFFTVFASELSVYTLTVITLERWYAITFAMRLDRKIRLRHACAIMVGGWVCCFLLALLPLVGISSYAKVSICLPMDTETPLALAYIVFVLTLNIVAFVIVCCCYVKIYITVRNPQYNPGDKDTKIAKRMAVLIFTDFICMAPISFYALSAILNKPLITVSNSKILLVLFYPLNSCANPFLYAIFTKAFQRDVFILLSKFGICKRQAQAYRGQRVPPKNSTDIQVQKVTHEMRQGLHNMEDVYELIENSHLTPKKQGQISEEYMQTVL
#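 HEK 293 cells stably expressing TSHR and a cAMP-gated CNG channel; parental CNG-only cells as counterscreen. Cells preloaded 60 min with membrane potential dye plus 100 uM RO 20-1724, then compound 30 min; fluorescence read at 590 nm.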
# CRE-bla Fsk: modulators of forskolin-stimulated CRE signaling in CHO cells; CHO CRE-bla reporter (cAMP response element driving beta-lactamase), forskolin EC10, beta-lactamase ratio; 71,000 compounds, 2.5% hits; Potency, µM (doses to about 38.2 µM), for inactives: at the top dose activity change, negative = inhibition, actives largely listed as activators; active means well fitted activation curve with a large enough effect in the signal ratio, with a control signal flat, not every such curve was filed as active; inconclusive means small, poorly fitted or top-dose-only effect, or effect the other way, or a change in a side signal; the % refers to the signal ratio; further: % of control where 0% means no effect
#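 CRE-bla CHO cells stimulated with EC10 NKH 477 (water-soluble forskolin) and compound titrations, 3 h at 37C; beta-lactamase read with CCF4 after 2 h at room temperature. Activity from 460/530 nm emission ratio, AC50 values for positive or negative modulation.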
# Tau filament bind: tau filament binding | recombinant tau filaments, thioflavin S fluorescence, 15 h; filaments grown with octadecylsulfate alongside compound | Potency, µM (doses to about 57.1 µM), for the others: at the highest dose activity change, negative = inhibition | 71,000 compounds, 2% hits | AID 596;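 further: on the % scale 0 is the no-effect control and ±100 the full control effect; actives lower thioflavin S fluorescence by blocking filaments or displacing dye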
#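 Assay mix: 1 uM His-tagged tau, 30 uM sodium octadecylsulfate, thioflavine S dye in HEPES/NaCl/DTT buffer. Compound is added prior to the inducer. Fluorescence after 15 h at 37 C.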
# An asterisk follows results filed as active; i = inactive; ? = inconclusive; nt = no result shown; [ ] = remark or other dose. Unless noted, the call rests on the fitted dose curve; in most records, active means well fitted curve in the direction sought with a large enough effect; inconclusive means small, poorly fitted or top-dose-only effect, or another doubt; inactive means no such curve, though single readings can be large; an effect the other way counts as inactive or inconclusive. Potency means the concentration at half of the fitted maximal effect.
SMILES,HEK293 cAMP cs,ERK AVP inh,TSHR agonist,CRE-bla Fsk,Tau filament bind
COCCn1nnnc1CN(Cc1cccnc1)Cc1cc2cc(OC)ccc2[nH]c1=O,8.0%,-2.5%,-3.9%,13.6%,0.5%
COCc1cc(C)nc(SCC(=O)Nc2ccc3c(c2)OCO3)c1C#N,2.4%,-5.7%,4.8%,?,1.8%
COc1cc(N)c(Cl)cc1C(=O)N[C@H]1CCN(CCCOc2ccc(F)cc2)C[C@@H]1OC,-60.8%,31.6µM*,?,?,?
Cc1ccc(OCc2nc(C#N)c(N3CCN(Cc4ccccc4)CC3)o2)cc1,2µM*,-18.9%,?,2.5%,14.1%
Nc1c2c(nc3ccccc13)CCC[C@H]2O,-17.8%,1.8%,nt,4.0%,0.0%
c1ccc(C2=Nn3c(nnc3-c3cccnc3)SC2)cc1,-4.8%,?,-10.3%,?,0.0%
Nc1cccc(NC(=O)c2cccs2)c1,6.0%,2.1%,2.2%,-1.3%,-21.9%
COc1ccccc1CNc1cc(-c2cccc(NS(C)(=O)=O)c2)ncn1,-5.0%,?,12.7%,?,2.2%
CN(C)c1nc(Oc2ccc(C(=O)OCC(=O)Nc3ccccc3)cc2)nc(N(C)C)n1,3.16µM*,-7.4%,?,?,i[11.4 µM]
COc1cccc(C2=CC(c3ccc(C)cc3)n3ncnc3N2)c1 (stereo not given),15.8µM*,1.4%,?,?,i
COC(=O)[C@@]1(Cc2ccc(OC)cc2)[C@H]2c3cc(C(=O)N(C)C)n(CCN4CNCC4=O)c3C[C@H]2CN1C(=O)c1ccccc1,?,-13.3%,?,-1.4%,-0.5%
c1csc(CCNc2ncnc3sc4c(c23)CCC4)c1,20µM*,?,?,-11.2%,74.5%
c1ccc(-c2cc3c(ccc4nonc43)nn2)cc1,?,-2.5%,?,0.4%[7.6 µM],3.16µM*
O=C(c1ccco1)N1CCC2(CC1)CCN(c1ccncc1)CC2,5.7%,16.0%,-1.3%,2.5%,-18.6%
CN(C)c1ncc2ncc(=O)n(C3CC3)c2n1,8.1%,-20.2%,-0.8%,?,-1.8%
Cc1nn2cc(-c3ccc(N)cc3)nc2s1,-6.7%,-15.7%,-7.3%,11.9%,15.8µM*
O=C1c2ccccc2C(=O)N1CCCc1nc(-c2cccnc2)no1,0.3%,-2.7%,-0.4%,-0.2%,-9.9%
CN(C)C(=O)c1ccc(-c2nc(NCc3ccccc3)c3ccccc3n2)cc1,?,-21.1%,?,2µM*,4.2%
O=c1c(-c2cccc(Cl)c2)nc2cncnc2n1Cc1ccccc1Cl,?,?,?,?,6.31µM*
COCCn1c(=O)c(-c2cccc(C#N)c2)nc2cnc(N3CCN(C)CC3)nc21,-16.4%,-26.5%,-7.4%,12.6µM*,-11.1%
O=C(Nc1ccccc1)c1cccc(N2CCCC2=O)c1,15.8µM*,4.5%,?,-9.6%,3.0%
CCOC(=O)C1CCN(C(c2cccs2)c2sc3nc(C)nn3c2O)CC1 (stereo not given),14.2%,nt,1.7%,6.31µM*,-4.5%
COC(=O)[C@@]1(Cc2ccccc2)[C@H]2c3cc(C(=O)N4CCCC4)n(Cc4ccc(O)c(OC)c4)c3C[C@H]2CN1C(=O)c1ccccc1,1µM*,-11.8%,?,?,7.8%
CCOCCOC(=O)c1[nH]c2c(c1C)C(=O)CC(c1ccc(N(C)C)cc1)C2 (stereo not given),14.2%,25.1µM*,11.4%,-0.6%,48.3%
CCc1cccc2c3c([nH]c12)[C@](CC)(CC(=O)O)OCC3,?,nt,?,6.2%,-3.8%
SMILES,HEK293 cAMP cs,ERK AVP inh,TSHR agonist,CRE-bla Fsk,Tau filament bind
CCOC(=O)OCC1C=C[C@H](c2cc(-c3ccccc3)ccc2O)C(c2ccc(C(C)=O)cc2)O1 (stereo not given in full),-4.4%[11.4 µM],5.4%[11.5 µM],-0.7%[11.4 µM],nt,nt
CN(C)S(=O)(=O)c1cccc(C(=O)NCc2ccco2)c1,13.7%,-10.0%,2.5%,6.3%,3.8%
COc1ccccc1CCn1c(=O)c(-c2ccc(F)cc2)nc2cncnc21,?,?,?,?,-9.3%
O=C(NC1CCCCC1)C(c1ccco1)N(Cc1ccco1)C(=O)c1ccco1 (stereo not given),15.8µM*,-24.1%,?,-3.8%,-10.5%
COc1ccc(C(=O)Nc2ccccc2C(=O)NCc2ccco2)cc1OC,17.0%,-28.4%,nt,?,5.9%
COc1ccc(C2=Nn3c(nnc3-c3cccnc3)SC2)cc1,-3.2%,-25.9%,0.6%,10µM*,2.2%
C[C@@H](C(=O)Nc1ccc2ccccc2c1)[C@H]1C[C@]1(C)[C@H](NC(=O)c1ccccc1)c1ccccc1,10.6%,-9.4%,15.9%,?,3.6%
CCCC(=O)NCCc1c2n(c3ccc(OC)cc13)CCCc1ccccc1-2,?,?,?,8.3%,-8.8%
CC(=O)[C@@H]1CC[C@@H]2[C@@H]3C[C@H](C)C4=CC(=O)CC[C@@]4(C)[C@H]3[C@H](O)C[C@]21C,-2.7%[25.6 µM],16.3%[25.7 µM],-4.8%[25.6 µM],-2.1%[17.1 µM],2.0%[25.6 µM]
C=CCn1c(SCC(=O)NCCOC)nc2scc(-c3ccco3)c2c1=O,26.4%,3.2%,8.2%,5.9%,137.2%
COc1cccc(Cn2c(=O)c(-c3ccc(Cl)cc3)nc3cnc(N(C)C)nc32)c1,9.5%,4.6%,5.7%,?,-4.9%
CN(C)c1nc(N)c(C(=O)Nc2cccnc2)nc1Cl,5.3%,?,-4.2%,nt,nt
O=c1[nH]c2ccc(Cl)cc2c(-c2ccccc2)c1N1CCOCC1,1.5%,nt,-2.2%,?,138.6%
CCC(=O)Nc1nn(C)c2nc3c(C)cccc3cc12,7.6%,26.4%,-8.4%,10µM*,-2.0%
CCn1c(SCC(=O)Nc2nc3c(s2)CCCC3)nnc1-c1ccccc1,?,31.6µM*,?,?,26.9%
COc1ccc(-c2cc(C(=O)Nc3c(C)nn(Cc4ccccc4Cl)c3C)no2)cc1OC,4.1%,?,23.0%,?,199.1%
CC(=O)OCC1OC(C#CCCc2ccccc2)C=CC1OC(C)=O (stereo not given),0.4%[11.4 µM],1.4%[11.5 µM],5.7%[11.4 µM],nt,nt
COc1ccc(-c2noc(COc3ccc(C)c(C)c3)n2)cc1OC,26.1%,-19.2%,nt,?,56.6%
COc1ccccc1CNc1cc(-c2ccccc2Cl)ncn1,15.8µM*,?,?,?,5.4%
O=C(c1ccccc1)c1nc[nH]c1C(=O)Nc1ccccc1,-7.9%,-23.5%,9.3%,10µM*,?
N#Cc1cccc(-c2cc(NCc3ccccc3)ncn2)c1,25.1%,20µM*,10.3%,?,11.1%
CCOC(=O)c1cc2c(C(F)(F)F)cc(-c3cccnc3)nc2o1,-2.3%,-3.8%,-3.3%,?,-1.3%
c1ccc2c(NCCN3CCOCC3)nc(-c3ccoc3)nc2c1,?,?,?,?,-12.2%
CN1CCN(c2nc(-c3ccoc3)nc3ccccc23)CC1,15.1%,?,5.01µM*,?,-9.9%
N#CC1=C(N)OC2=C(CCC/C2=C/c2ccoc2)C1c1ccoc1 (stereo not given),10.1%,19.0%,25.1µM*,-27.3%,394.1%
